Results as given in PubChem BioAssay AID1159580 (chemical genetic matrix, 2015).
About 2,000 (36%) of roughly 5,500 compounds were called active. Roughly 18% stayed inconclusive and do not appear here. The list shows a part of the results. A number with no mark means an inactive call. Cut-off read from the data, not from the text of the source: active = normalized growth mostly below about 0.91 (no sharp cut-off); inconclusive = no clear call, values can overlap the other calls; inactive = mostly above about 0.92.

Experiment: chemical genetic growth profiling, strain panel (AID 1159580);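 note: tested at 20 µM; growth read once vehicle control cultures reached saturation at 30 °C; 1 = growth at the plate median or of vehicle wells; lower values mean less growth of the strain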
Settings: growth OD

Question: Which results are given for `COC(=O)Nc1nc2ccc(C(=O)c3ccccc3)cc2[nH]1`?
Answer: normalized growth (S. cerevisiae deletion strains, locus YJR075W, strain HOC1, active compounds read low): 0.924; normalized growth (S. cerevisiae deletion strains, locus YKL009W, strain mrt4, active compounds read low): 1.05; normalized growth (S. cerevisiae deletion strains, locus YKL085W, strain MDH1 (second series), active compounds read low): 1.05; normalized growth (S. cerevisiae deletion strains, locus YKL085W, strain MDH1, active compounds read low): 1.05; normalized growth (S. cerevisiae deletion strains, locus YKL160W, strain elf1, active compounds read low): 0.894 (active); normalized growth (S. cerevisiae deletion strains, locus YKL190W, strain CNB1, active compounds read low): 1.01; normalized growth (S. cerevisiae deletion strains, locus YKR001C, strain vps1, active compounds read low): 0.956; normalized growth (S. cerevisiae deletion strains, locus YKR026C, strain gcn3, active compounds read low): 0.956; normalized growth (S. cerevisiae deletion strains, locus YKR091W, strain srl3, active compounds read low): 1; normalized growth (S. cerevisiae deletion strains, locus YLL001W, strain dnm1, active compounds read low): 0.933; normalized growth (S. cerevisiae deletion strains, locus YLL026W, active compounds read low): 0.973; normalized growth (S. cerevisiae deletion strains, locus YLL041C, strain sdh2, active compounds read low): 0.984; normalized growth (S. cerevisiae deletion strains, locus YLR027C, strain aat2, active compounds read low): 0.94; normalized growth (S. cerevisiae deletion strains, locus YLR039C, strain RIC1, active compounds read low): 0.938; normalized growth (S. cerevisiae deletion strains, locus YLR058C, strain SHM2, active compounds read low): 1.02; normalized growth (S. cerevisiae deletion strains, locus YLR102C, strain apc9, active compounds read low): 1; normalized growth (S. cerevisiae deletion strains, locus YLR113W, strain HOG1, active compounds read low): 0.946; normalized growth (S. cerevisiae deletion strains, locus YLR221C, strain rsa3, active compounds read low): 0.939; normalized growth (S. cerevisiae deletion strains, locus YLR258W, strain gsy2, active compounds read low): 0.949; normalized growth (S. cerevisiae deletion strains, locus YLR262C, strain YPT6 (second series), active compounds read low): 0.782 (active); normalized growth (S. cerevisiae deletion strains, locus YLR262C, strain YPT6, active compounds read low): 0.98; normalized growth (S. cerevisiae deletion strains, locus YLR268W, strain sec22, active compounds read low): 0.98; normalized growth (S. cerevisiae deletion strains, locus YLR320W, strain mms22, active compounds read low): 0.849 (active); normalized growth (S. cerevisiae deletion strains, locus YLR330W, strain CHS5, active compounds read low): 1; normalized growth (S. cerevisiae deletion strains, locus YLR342W, strain FKS1 (second series), active compounds read low): 0.852; normalized growth (S. cerevisiae deletion strains, locus YLR342W, strain FKS1, active compounds read low): 0.908 (active); normalized growth (S. cerevisiae deletion strains, locus YLR357W, strain rsc2, active compounds read low): 0.925; normalized growth (S. cerevisiae deletion strains, locus YLR370C, strain arc18, active compounds read low): 0.946; normalized growth (S. cerevisiae deletion strains, locus YLR371W, strain rom2, active compounds read low): 1.01; normalized growth (S. cerevisiae deletion strains, locus YLR384C, strain iki3, active compounds read low): 1; normalized growth (S. cerevisiae deletion strains, locus YLR418C, strain cdc73, active compounds read low): 0.932; normalized growth (S. cerevisiae deletion strains, locus YML016C, strain PPZ1, active compounds read low): 1.01; normalized growth (S. cerevisiae deletion strains, locus YML032C, strain rad52, active compounds read low): 0.957; normalized growth (S. cerevisiae deletion strains, locus YML120C, strain ndi1, active compounds read low): 0.96; normalized growth (S. cerevisiae deletion strains, locus YML124C, strain tub3, active compounds read low): 0.207 (active); normalized growth (S. cerevisiae deletion strains, locus YMR058W, strain fet3, active compounds read low): 0.968; normalized growth (S. cerevisiae deletion strains, locus YMR078C, strain ctf18, active compounds read low): 0.986; normalized growth (S. cerevisiae deletion strains, locus YMR125W, strain sto1, active compounds read low): 1.03; normalized growth (S. cerevisiae deletion strains, locus YMR129W, active compounds read low): 0.987; normalized growth (S. cerevisiae deletion strains, locus YMR205C, strain PFK2, active compounds read low): 0.806 (active); normalized growth (S. cerevisiae deletion strains, locus YMR223W, strain ubp8, active compounds read low): 0.965; normalized growth (S. cerevisiae deletion strains, locus YMR231W, strain pep5, active compounds read low): 0.955; normalized growth (S. cerevisiae deletion strains, locus YMR263W, strain SAP30, active compounds read low): 0.999; normalized growth (S. cerevisiae deletion strains, locus YMR307W, strain GAS1, active compounds read low): 0.463 (active); normalized growth (S. cerevisiae deletion strains, locus YNL067W, strain RPL9B, active compounds read low): 0.978; normalized growth (S. cerevisiae deletion strains, locus YNL071W, strain lat1, active compounds read low): 0.925; normalized growth (S. cerevisiae deletion strains, locus YNL128W, strain TEP1, active compounds read low): 1.01; normalized growth (S. cerevisiae deletion strains, locus YNL153C, strain GIM3, active compounds read low): 0.0819 (active); normalized growth (S. cerevisiae deletion strains, locus YNL183C, strain NPR1, active compounds read low): 0.827 (active); normalized growth (S. cerevisiae deletion strains, locus YNL209W, strain ssb2, active compounds read low): 0.971; normalized growth (S. cerevisiae deletion strains, locus YNL233W, strain BNI4, active compounds read low): 0.814 (active); normalized growth (S. cerevisiae deletion strains, locus YNL248C, strain rpa49, active compounds read low): 0.977; normalized growth (S. cerevisiae deletion strains, locus YNL250W, strain rad50, active compounds read low): 0.994; normalized growth (S. cerevisiae deletion strains, locus YNL271C, strain bni1, active compounds read low): 1.01; normalized growth (S. cerevisiae deletion strains, locus YNL298W, strain CLA4, active compounds read low): 1; normalized growth (S. cerevisiae deletion strains, locus YNL307C, strain MCK1, active compounds read low): 0.742 (active); normalized growth (S. cerevisiae deletion strains, locus YNL322C, strain KRE1 (second series), active compounds read low): 0.901 (active); normalized growth (S. cerevisiae deletion strains, locus YNL322C, strain KRE1, active compounds read low): 0.997; normalized growth (S. cerevisiae deletion strains, locus YNR049C, strain mso1, active compounds read low): 0.981; normalized growth (S. cerevisiae deletion strains, locus YNR052C, strain pop2, active compounds read low): 0.91 (active); normalized growth (S. cerevisiae deletion strains, locus YOL006C, strain TOP1, active compounds read low): 0.968; normalized growth (S. cerevisiae deletion strains, locus YOL012C, strain htz1): 0.338; normalized growth (S. cerevisiae deletion strains, locus YOL147C, strain pex11, active compounds read low): 0.988; normalized growth (S. cerevisiae deletion strains, locus YOR001W, strain rrp6, active compounds read low): 0.925; normalized growth (S. cerevisiae deletion strains, locus YOR061W, strain CKA2, active compounds read low): 1; normalized growth (S. cerevisiae deletion strains, locus YOR069W, strain VPS5, active compounds read low): 0.993; normalized growth (S. cerevisiae deletion strains, locus YOR070C, strain gyp1, active compounds read low): 0.949; normalized growth (S. cerevisiae deletion strains, locus YOR080W, strain dia2, active compounds read low): 0.979; normalized growth (S. cerevisiae deletion strains, locus YOR083W, strain WHI5, active compounds read low): 0.896; normalized growth (S. cerevisiae deletion strains, locus YOR106W, strain vam3, active compounds read low): 0.855 (active); normalized growth (S. cerevisiae deletion strains, locus YOR136W, strain idh2, active compounds read low): 1.01; normalized growth (S. cerevisiae deletion strains, locus YOR144C, strain elg1, active compounds read low): 1; normalized growth (S. cerevisiae deletion strains, locus YOR184W, strain ser1, active compounds read low): 0.717 (active); normalized growth (S. cerevisiae deletion strains, locus YOR231W, strain MKK1, active compounds read low): 0.931; normalized growth (S. cerevisiae deletion strains, locus YOR265W, strain rbl2, active compounds read low): 0.98; normalized growth (S. cerevisiae deletion strains, locus YOR270C, strain vph1, active compounds read low): 1.07; normalized growth (S. cerevisiae deletion strains, locus YOR290C, strain snf2, active compounds read low): 0.959; normalized growth (S. cerevisiae deletion strains, locus YOR316C, strain cot1, active compounds read low): 1; normalized growth (S. cerevisiae deletion strains, locus YPL051W, strain arl3, active compounds read low): 0.869 (active); normalized growth (S. cerevisiae deletion strains, locus YPL055C, strain LGE1, active compounds read low): 0.865; normalized growth (S. cerevisiae deletion strains, locus YPL078C, strain atp4, active compounds read low): 0.931; normalized growth (S. cerevisiae deletion strains, locus YPL106C, strain sse1, active compounds read low): 1.12; normalized growth (S. cerevisiae deletion strains, locus YPL240C, strain hsp82, active compounds read low): 0.992; normalized growth (S. cerevisiae deletion strains, locus YPL241C, strain CIN2, active compounds read low): 0.0733 (active); normalized growth (S. cerevisiae deletion strains, locus YPL256C, strain CLN2, active compounds read low): 0.914; normalized growth (S. cerevisiae deletion strains, locus YPR119W, strain clb2, active compounds read low): 0.998; normalized growth (S. cerevisiae deletion strains, locus YPR141C, strain kar3, active compounds read low): 1.03; normalized growth (S. cerevisiae deletion strains, locus YPR163C, strain tif3, active compounds read low): 0.799 (active); normalized growth (S. cerevisiae deletion strains, locus YPR167C, strain met16, active compounds read low): 1; normalized growth (S. cerevisiae deletion strains, strain wtn01, active compounds read low): 0.983; normalized growth (S. cerevisiae strains, strain wild type, active compounds read low): 0.99
